From PubChem BioAssay
KDM5B inh – blocks human KDM5B histone demethylase activity; KDM5B demethylase, FDH-coupled NADH fluorescence (FDH is formaldehyde dehydrogenase); Potency, µM (top dose mostly 57.7 µM), actives largely listed as inhibitors; 2.6% of 220,000 active; AID 1347165; active means well fitted inhibition curve with a large enough effect; further: 0% is about no effect; nearly all actives have a fitted effect of over 70% in size
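Compound dilutions met 200 nM (final) KDM5BΔAP for 10 min at room temperature before substrate addition. The substrate mix held 12.5 µM H3K4me3 with cofactors 25 µM α-ketoglutarate and 50 µM Fe²⁺. NADH signal gain over 30 min defined activity.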
Starred values were filed as active, the others as inactive; i = inactive. Many of the other results were omitted from the sample, so hits are more common in it than they were. Potency means the concentration at half of the fitted maximal effect.

SMILES	KDM5B inh
CCOc1cc(/C=C/C(=O)c2ccc(F)cc2)cc(Br)c1OC	i
CCc1c(C)nn(CC(=O)NC2CCCN(c3ncccn3)C2)c1C (stereo not drawn)	20µM*
O=S(=O)(Nc1nc2ccccc2nc1Nc1ccccc1)c1cccc2nsnc12	i
CCOC(=O)c1ccc(NC(=O)CN2CCCN(Cc3ccc(OC)cc3)S2(=O)=O)cc1	i
CCNc1ncc(C(=O)N2CCCC(Nc3ccc(OC)cc3)C2)cn1 (stereo not drawn)	i
CCCNC(=O)C(C)NC(=O)c1cc(C)nc2ccccc12 (stereo not drawn)	i
FC(F)(F)Oc1cccc(CN2CCC[C@H]2c2nc(-c3ccc(N4CCOCC4)nc3)no2)c1	28.2µM*
O=C(Nc1ccc(N2CCOCC2)nc1)c1ccccc1Cl	i
CCNC(=O)Nc1ccc2c(c1)CN(Cc1ccccc1OC)C(=O)C(C)O2 (stereo not drawn)	28.2µM*
Cc1cc(-c2cnc3n[nH]c(-c4ccccc4)c3n2)ccn1	i
O=C1Cc2c(-c3ccc4ccccc4c3)n[nH]c2CN1CCc1ccncc1	i
COc1ccccc1C(=O)NCCC(=O)N1CCCC(C(F)(F)F)C1 (stereo not drawn)	i
CCNC(=O)N1CCC(c2noc(-c3ccccc3)n2)C1 (stereo not drawn)	i
Cc1cc(Br)ccc1NC(=O)CNC(=O)c1cc(=O)c2ccccc2o1	i
O=C(Nc1c(NC2CCCCC2)c2ccccc2oc1=O)c1ccc(C(F)(F)F)cc1	i
CC(C)(C)NC(=O)COC(=O)C(c1ccccc1)c1ccccc1	i
Cc1ccc2c(=O)cc(C(=O)Nc3sc4c(c3C#N)CCCC4)oc2c1C	i
COc1ccc(CN2Cc3cc(NC(=O)c4ccc(Cl)cc4)ccc3OC(C)C2=O)c(OC)c1 (stereo not drawn)	25.1µM*
COC(CNC(=O)c1ccc(CNS(=O)(=O)c2ccc(C)cc2)cc1)OC	i
NC(=O)C1CCN(Cc2nc(-c3cccs3)no2)CC1	i
COc1cc(C2Nc3ccc(C)cc3[C@H]3OCCC[C@@H]23)cc(Br)c1O (stereo partly drawn)	i
CC(C)(C)NC(=O)C[C@@H]1CCNC[C@@H]1Cc1cc(-c2ccc(C(C)(C)C)cc2)on1	i
Cc1cc(C(=O)N[C@H]2[C@H](O)[C@H](O)C[C@@H]2c2cccnc2)nn1C	i
COCCN1CCC2(CCC1=O)CCN(C(=O)Nc1ccc(C(=O)OC)cc1)CC2	i
O=C(O)c1ccc(NC(NC(=O)c2ccco2)C(=O)c2ccccc2)cc1 (stereo not drawn)	i
SMILES	KDM5B inh
O=C(c1nc(-c2ccc(F)cc2)c2cnccn12)N1CCCC1	31.6µM*
CC(C)(C(=O)NCCc1ccccc1)C1CCOCC1	i
O=C(C1CC(=O)N(C2CCCC2)C1)N1CCN(c2ccc(Cl)cn2)CC1 (stereo not drawn)	31.6µM*
Cc1noc2c(NCCc3ccccn3)cc(-c3cccnc3)nc12	i
CC12CC(C)(C)C(C#N)(C(N)=C1C#N)C(=C(C#N)C#N)N2 (stereo not drawn)	i
FC(F)(F)c1cc(-c2ccco2)nc2c(-c3cccc(Cl)c3)cnn12	i
O=C(COc1ccc(OCc2ccccc2)cc1)OCC(=O)c1cc2ccccc2o1	i
COCCN1CC2(CCCN(C(=O)CNC(N)=O)C2)CCC1=O (stereo not drawn)	i
COc1ccc(NC(=O)C2(C)CN(C)Cc3ccc(NCc4ccccc4)nc32)cn1 (stereo not drawn)	31.6µM*
Cc1ccc2oc(-c3ccc(C)c(NC(=O)COc4ccccc4)c3)nc2c1	i
COc1cc(C(=O)Oc2ccc3c(c2)CCC3)cc(Cl)c1OCC(C)C	i
CN(C)S(=O)(=O)c1ccc2c(c1)cc(C(=O)NCCc1ccco1)n2C	i
O=C1c2cc(N3CCOCC3)nc(-c3cccc(CO)c3)c2CN1c1ccccc1	35.5µM*
CC1CCCN(S(=O)(=O)N(C)Cc2ccc3c(c2)OCCO3)C1 (stereo not drawn)	i
COCCCNC(=O)c1ccc2c(c1)n(Cc1ccc(OC)cc1)c(=O)c1ccnn12	i
CC(C)C(=O)NC(Nc1ccc(Br)cc1)C(Cl)(Cl)Cl (stereo not drawn)	i
COc1ccccc1-c1cc2c(ccn2C)c(C(=O)NCc2cccnc2)n1	i
CN(C)C1(CNC(=O)Cc2n[nH]c(=O)c3ccccc23)CCCCC1	i
O=C(c1ccc(F)cc1Cl)N1CCN(c2cc(-c3ccc(F)cc3)[nH]n2)CC1	i
C#CCNC(=O)c1nc(-c2ccccc2OC)c2cnccn12	89.1µM*
O=C(N1CCCC1)N1CCN(C2CCNCC2)C(=O)C1	50.1µM*
O=C(NC1CCCCCC1)C(=O)N1CCN(C(=O)c2cc3ccccc3[nH]2)CC1	i
Cc1ccccc1NC(=O)C(C#N)=C1CCC(C(C)(C)C)CC1 (stereo not drawn)	i
CCS[C@H]1CCN2C(=O)c3cc(-c4cc(Cl)ccc4OC)ccc3NC(=O)[C@H]12	i
O=C(C1CC1)N1CCC2(CC1)CCN(Cc1cccs1)c1ccccc1O2	i
COCCCNc1nc2c(S(=O)(=O)c3ccc(C)c(C)c3)nnn2c2ccc(Cl)cc12	i
